The source of these data is PubChem BioAssay (EPA / NIEHS).

Values joined by “and” are separate entries in the source; they are usually repeats but may differ in a detail not shown here. Equal values may be shown once. Some compounds were tested as several samples or in several runs, with calls that do not always agree. Active and inactive are the calls of the source. Rule for the calls: active = hit-call score of the fitted dose curve at least 0.9, where 1 is the maximum; inactive = score below 0.9.

A short description of the test: APR_HepG2_CellCycleArrest_72hr: Apredica 72-hour HepG2 Assay for Cell Cycle Arrest (AID 2282914). The conditions noted are these: high-content imaging, actives raise or lower the signal. The method, then: APR_HepG2_72hr is a cell-based, multiplexed-readout assay that uses HepG2, a human liver cell line, with measurements taken at 72 hours after chemical dosing in a 384-well plate.APR_HepG2_CellCycleArrest_72hr is one of 10 assay component(s) measured or calculated from the APR_HepG2_72hr assay. It is designed to make measurements of cell phenotype, a form of morphology reporter, as detected with fluorescence intensity signals by HCS Fluorescent Imaging technology.Data from the assay component APR_HepG2_CellCycleArrest_72hr was analyzed into 1 assay endpoint. This assay endpoint, APR_HepG2_CellCycleArrest_72hr, was analyzed with bidirectional fitting relative to DMSO as the negative control and baseline of activity. Using a type of morphology reporter, measures of all nuclear dna for gain or loss-of-signal activity can be used to understand the signaling at the pathway-level as they relate to the gene . Furthermore, this assay endpoint can be referred to as a primary readout, because this assay has produced multiple assay endpoints where this one serves a signaling function. To generalize the intended target to other relatable targets, this assay endpoint is annotated to the cell cycle intended target family, where the subfamily is arrest.
Cells were treated with dimethyl sulfoxide (DMSO) as a solvent control at a final concentration of 0.5% v/v or with compounds in DMSO with a resulting final DMSO concentration of 0.5% v/v. Compound treatment was done at concentrations of 0.39, 0.78, 1.56, 3.12, 6.24, 12.5, 25, 50, 100, and 200 uM in duplicate on each plate. Cells were treated with compounds for 1, 24, or 72 hr. Carbonyl […] m-chloro-phenylhydrazone (CCCP) and taxol were used as positive controls for mitochondrial function and cytoskeletal stability, respectively; DMSO served as the negative control for this experiment. Cells were fixed by the direct addition of 50 uL formaldehyde in Hank's Balanced Salt Solution (HBSS) to a final concentration of 3.7%. After incubation in the fixation medium for 30 min at room temperature (293-298 K), cells were rinsed twice with HBSS and treated with cell permeabilization buffer (16 uL of 0.5% Triton X-100) for 10 min at room temperature (293-298 K) before labeling. For mitochondrial membrane potential and mitochondrial measurements, pre-fixed cells were incubated with 50 uL of MitoTracker Red CMXRos (Invitrogen) at a concentration of 250 nM for 30 min before fixation. In the remaining cases, post-fixed cells were labeled by incubation with a multiplexed mixture of primary antibodies in HBSS for 60 min at room temperature (293-298 K) to detect immunoreactivity of c-Jun (1:500), phospho-histone H3 (1:100), phospho-histone H2A.x (1:200), p53 (1:400), alpha-tubulin (1:200) and Hoechst 33342 (2 ug/mL). Cells were labeled for multiplexed imaging on two separate plates: a) Hoechst 33342, MitoTracker Red, phospho-histone H3, and alpha-tubulin, and b) Hoechst 33342, phospho-histone H2A.x, and c-Jun. A final rinse with HBSS (50 uL) was performed before analysis. The primary and secondary antibodies for the proteins were phospho-histone H3 (rabbit anti-phospho-histone H3 and FITC-donkey anti-rabbit IgG), phospho-histone H2A.x (mouse anti-phospho-histone H2A.x and FITC-donkey anti-mouse IgG), c-Jun (rabbit anti-phospho-c-Jun and Cy3-donkey anti-rabbit IgG), p53 (sheep anti-p53 and Cy5-donkey anti-sheep IgG), alpha-tubulin (mouse anti-alpha-tubulin and Cy5-donkey anti-mouse IgG). These antibodies are available as the CellCiphr HepG2 assay kit (Millipore).Digital images of each well were captured using a Cellomics ArrayScan VTI (Thermo Scientific Cellomics) (0.8 NA objective, 0.63x optical coupler, and XF-93 filter set) at 20x magnification. The images were acquired using the autofocus feature of the ArrayScan instrument, which entails the following steps. First, the camera focuses on channel 1 (Hoechst 33342), where nuclei are identified. Second, a Z offset of 1 um is used for capturing mitochondria (MitoTracker Red). […]
With `CCN(CC)C(=O)c1cccc(C)c1`, the molecule was called inactive.

By AC50 is commonly meant the concentration giving half of the maximal activity seen. For `CC(=O)S[C@@H]1CC2=CC(=O)CC[C@]2(C)[C@H]2CC[C@@]3(C)[C@@H](CC[C@@]34CCC(=O)O4)[C@H]12`, the AC50 was 44.1 µM (active).

Consider `c1ccc2[nH]c(-c3cscn3)nc2c1`, for which the outcome was inactive.

Take `Oc1ccc(C(c2ccc(O)cc2)C(Cl)(Cl)Cl)cc1`: the outcome was inactive.

With `CCOC(=O)C(C)Oc1ccc(Oc2cnc3cc(Cl)ccc3n2)cc1` (stereo not given), the call was inactive.

With `CCNc1nc(N)nc(Cl)n1`, the outcome was inactive.

On to `C[C@]12CC[C@@H]3c4ccc(O)cc4C[C@@H](CCCCCCCCCS(=O)CCCC(F)(F)C(F)(F)F)[C@H]3[C@@H]1CC[C@@H]2O` (stereo not given in full), for which the result was inactive.

With `CCC(O)=C1C(=O)CC(C(=O)O)CC1=O` (stereo not given), the molecule was classed as inactive.

As to `CCOC(=O)[C@H](C)Oc1ccc(Oc2nc3ccc(Cl)cc3o2)cc1`, the molecule was called inactive.

As for `O=C(c1ccc(O)cc1O)c1ccc(O)cc1O`, the call was inactive.

Regarding `CC(C)(c1ccc(O)cc1)c1ccc(O)cc1`, the molecule was called inactive.

For the molecule `Cc1nn(C)c(Oc2ccccc2)c1C=NOCc1ccc(C(=O)OC(C)(C)C)cc1`, the AC50 is 19.8 µM (active).

`CCCCCOC(=O)COc1cc(N2C(=O)C3=C(CCCC3)C2=O)c(F)cc1Cl`: the molecule was classed as inactive.

Turning to `CCOC(=O)NCCOc1ccc(Oc2ccccc2)cc1`, the call was inactive.

As for `S=C(S)NCCNC(=S)S.[Mn+2].[S-]C([S-])=NCCN=C([S-])[S-].[Zn+2]`, the result was inactive; the AC50 is 53.5 µM (active) and 51.5 µM (active).

Take `CC1(C)C(C=C(Cl)Cl)C1C(=O)OCc1cccc(Oc2ccccc2)c1` (stereo not given): the AC50 was 101 µM (active).

Turning to `CN(C)C(=O)Nc1ccc(Cl)c(Cl)c1`, the result was inactive.

Take `COC(=O)c1ccccc1S(=O)(=O)NC(=O)Nc1nc(OC(F)F)cc(OC(F)F)n1`: the result was inactive.

Consider `OB(O)O`, for which the result was inactive.

In the case of `COC(=O)CSc1cc(N=c2sc(=O)n3n2CCCC3)c(F)cc1Cl`, the molecule was called inactive.

In the case of `C#C[C@]1(O)CC[C@H]2[C@@H]3CCC4=CC(=O)CC[C@@H]4[C@H]3CC[C@@]21CC`, the molecule was called inactive.

With `COC(=O)c1ccc(CNS(C)(=O)=O)cc1S(=O)(=O)NC(=O)Nc1nc(OC)cc(OC)n1`, the molecule was called inactive.

For `COc1nc(C)nc(NC(=O)NS(=O)(=O)c2ccccc2OCCCl)n1`, the result was inactive.

Turning to `CCCOC(=O)NCCCN(C)C`, the molecule was called inactive.

As to `CCCOC(=O)c1ccc(C(=O)OCCC)nc1`, the outcome was inactive.

Take `O=C(O)C1(C(=O)Nc2ccc(Cl)cc2Cl)CC1`: the molecule was classed as inactive.

Regarding `CC(C)CCCCCCc1ccc(O)cc1`, the AC50 is 123 µM (active).

Consider `CCOC(=O)c1ccc(O)cc1`, for which the call was inactive.

`N#CSCSc1nc2ccccc2s1`: the outcome was inactive.

Take `CCC(C)OC(=O)N1CCCCC1CCO` (stereo not given): the molecule was called inactive.

As for `CCCCOCCOCCOCc1cc2c(cc1CCC)OCO2`, the AC50 was 45 µM (active).

For the molecule `O=C(Nc1ccc([N+](=O)[O-])cc1Cl)c1cc(Cl)ccc1O`, the AC50 was 0.463 µM (active).

On to `O=C(O)c1ccccc1`, for which the result was inactive.

Turning to `C[C@]12C[C@H](O)[C@H]3[C@@H](CCC4=CC(=O)CC[C@@]43C)[C@@H]1CC[C@@H]2C(=O)CO`, the result was inactive.

For the molecule `CCCCCCC(C)OC(=O)COc1nc(F)c(Cl)c(N)c1Cl` (stereo not given), the call was inactive.

Consider `CCN(Cc1c(F)cccc1Cl)c1c([N+](=O)[O-])cc(C(F)(F)F)cc1[N+](=O)[O-]`, for which the call was inactive.

Take `COC(=O)c1cccc(C)c1S(=O)(=O)NC(=O)Nc1nc(OCC(F)(F)F)nc(N(C)C)n1`: the call was inactive.

`C=CCOC(Cn1ccnc1)c1ccc(Cl)cc1Cl` (stereo not given): the molecule was called inactive.

As for `CCCN(CCC)C(=O)SCC`, the outcome was inactive.
